Results on 40 compounds are retold here after PubChem BioAssay (NCI).

The panel holds about 83,000 compounds, 20% with a hit somewhere; the sample as a whole holds those more often.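 Testing used 96-well plates and a 48-hour single-concentration exposure. Example: -40 means 40% of the starting cells died.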 Calls of active or inactive are those of the source. How the source made its calls: active means growth percent below 10; inactive means the rest.

The subject of the assay is HL-60(TB) leukemia. Briefly: NCI-60 one-dose screen, 48 h (100 = growth as untreated, 0 = no growth, -100 = all killed). The conditions noted are these: 10 µM unless noted.
As for `COc1ccc(CNc2c3ccccc3nc3ccccc23)cc1`, the growth was 43% (inactive). `CN(CCCNC(=O)Cc1ccc2ccc3cccc4ccc1c2c34)CCCNc1cc(-c2ccc3ccccc3c2)nc2ccccc12`: the growth is -60.1% (active). As to `N=C(N)c1ccc(-c2ccc(-c3cccs3)s2)cc1`, the growth was -46.6% (active). The value for `CC1CC(O)CC(C)(C)C1.CC1CC(O)CC(C)(C)C1.CC1CC(O)CC(C)(C)C1.CC1CC(O)CC(C)(C)C1.[Ti]` (stereo not given) was 104% (inactive); that for `O=C(NS(=O)(=O)c1ccc2ccccc2c1)n1cc(-c2ccncc2)c(-c2ccc(Cl)c(O)c2)n1` was 43.3% (inactive); that for `O=C(c1ccccc1)N1N=C(c2ccccc2)CC1c1nnc2n(Cc3ccccc3)c(=O)c3c4c(sc3n12)CCCC4` (stereo not given) was 97.7% (inactive).

Consider `CC(=O)OCCO`, for which the growth was 105% (inactive). For `COC(=O)c1cc2c3c(cc(O)c2[nH]1)N(C(=O)C1Cc2cc(OC)c(OC)c(OC)c2N1)CC3CCl` (stereo not given), the growth was -5.77% (active). The value for `O=c1ccc(N=Nc2ccccc2)ccc1Cl` was 42.8% (inactive). The value for `COc1ccc(NC(=O)CCn2cnc3c(cc(-c4ccccc4)n3-c3ccccc3)c2=O)cc1` was 95.9% (inactive); that for `CN1c2ccccc2[C@]2(Cc3ccccc3)Cc3ccccc3N[C@H]12` was 94.7% (inactive).

As to `O=C(NC1=CC(=O)c2ccccc2C1=O)c1ccccc1`, the growth was -30.8% (active). As to `COc1cc(/C=C/C(=O)C(=Cc2ccc(F)c(F)c2)C(=O)/C=C/c2ccc(O)c(OC)c2)ccc1O`, the growth was 16.6% (inactive).

`COc1ccc(-c2nsc3c2NC(=O)CC3c2ccc3c(c2)OCO3)cc1` (stereo not given): the growth was -22.3% (active). The value for `OCCNCCNC(Cc1ccc(Cl)cc1)c1ccccc1` (stereo not given) was 76.4% (inactive). The value for `C=CCn1c(C)nc2cc(Nc3nc(N4CCCC4)nc4ccccc34)ccc21` was 88.5% (inactive); that for `COc1cc(C)ccc1Oc1nc(Nc2ccc(N3CCOCC3)cc2)ncc1N=Cc1cc(C(F)(F)F)cc(C(F)(F)F)c1` was 67.4% (inactive).

With `CCC(CCCN1C(=O)c2ccccc2C1=O)Nc1cc(OC)cc2c(C)ccnc12` (stereo not given), the growth was 87.4% (inactive). The value for `COc1ccc(-c2cc(-c3ccc(OC)c(OC)c3)nc(SCCCCCC(=O)NO)n2)cc1` was -9.93% (active); that for `Cc1cc(Nc2nc(-c3ccc(F)cc3)nc3ccccc23)n[nH]1` was 39% (inactive). The value for `O=S(=O)(O)c1cccc2cccnc12` was 94% (inactive); that for `c1ccc2c(c1)Nc1ccncc1S2` was 132% (inactive); that for `c1ccc(CNc2ccc3nc(CCC4CCCCC4)[nH]c3c2)cc1` was 47% (inactive). For `CCOC(=O)C(=O)CC(=O)c1ccccc1`, the growth was 95.5% (inactive). The value for `Cc1ccc(N)cc1[N+](=O)[O-]` was 96.5% (inactive).

As to `c1cc(C2CCCCC2)ccc1-c1cnc2nonc2n1`, the growth was -27.3% (active).

Turning to `Cc1c[nH]c(=O)n(Cc2nnc(CCC(=O)c3nc4ccccc4[nH]3)o2)c1=O`, the growth is -0.434% (active). The value for `CCOC(=O)c1cnc2sc(-c3ccc(OC)cc3)nc2c1Cl` was 93.8% (inactive); that for `COc1cc2nc(Nc3cccc(Cl)c3)nc(N)c2cc1OC` was 87.1% (inactive). The value for `COc1ccc([C@@H]2[C@@H](Cl)C(=O)N2c2cc(OC)c(OC)c(OC)c2)cc1C` was -30.3% (active); that for `CC(C)(C)NCCC(O)c1cc(C(F)(F)F)nc2c(C(F)(F)F)cccc12` (stereo not given) was 73.5% (inactive).

As to `COc1c(B(O)O)cccc1-c1nc2ccc3[nH]ncc3c2c2c1CCCC2`, the growth is -28.1% (active). Take `CC1=NOCC(=O)N1`: the growth is 104% (inactive). The value for `CN(C)c1ccc(/C=C2\C=C(c3ccccc3)N(CCc3ccccc3)C2=O)cc1` was 74.5% (inactive). The value for `CC(C)(C)OC(=O)N1C=C/C(=C\Cn2cc(-c3ccccc3)nn2)CC1` was 75.7% (inactive); that for `Fc1ccc2[nH]cc(-c3nc(-c4c[nH]c5ccncc45)cs3)c2c1` was -42.1% (active); that for `CS(=O)(=O)c1ccc(C(=O)Nc2ccc(Cl)c(-c3ccccn3)c2)c(Cl)c1` was 14.2% (inactive). The value for `CCN(CC)CCOc1ccc(C(=O)/C=C\c2ccc(Cl)cc2Cl)cc1` was -29.2% (active). For the compound `CO[C@@H]1[C@H](N(C)C(=O)c2ccccc2)C[C@@H]2O[C@]1(C)n1c3ccccc3c3c4c(c5c6ccccc6n2c5c31)C(=O)NC4=O`, the growth was 78.9% (inactive). The value for `COc1cc(/C=C2\C(=O)Nc3ccc(N(C)C)cc32)cc(OC)c1OC` was 27.5% (inactive).
